VHR inh abs = VHR1 phosphatase inhibitors, primary screen, biochemical, absorbance, uHTS | Dual specificity protein phosphatase 3 (Homo sapiens), P51452 | recombinant VHR phosphatase, pNPP absorbance | inhibition, % at 13.3 µM | actives 0.52% (n = 290,000) | AID 1654, 2009; in the data active means inhibition above about 50%
FadD28 binding = inhibitors of FadD28 bisubstrate probe binding, primary screen, biochemical, fluorescence polarization, single point; Mycobacterium tuberculosis FadD28 fatty-acid-AMP ligase; inhibition, % at 12.5 µM; actives 0.22% (n = 360,000); in the data active means inhibition above about 8.5%, passing the limit was not always enough
BioA inh = M. tuberculosis BioA enzyme inhibitors, primary screen, biochemical, plate reader, single point, HTS; 7,8-diaminopelargonic acid synthase BioA (Mycobacterium tuberculosis); purified M. tuberculosis BioA enzyme; inhibition, % at 9.99 µM; actives 0.096% (n = 360,000); AID 602481, 2012; in the data active means inhibition above about 40%
MazEF act = activators of E. coli MazEF toxin-antitoxin RNase, primary screen, biochemical, fluorescence, uHTS. activation, % at 20 µM. AID 504720, 2011. actives 0.32% (n = 350,000). FAM/BHQ RNA-DNA oligo cleavage fluorescence, 5 h; in the data active means activation above about 50%
Y pestis TopoI = Yersinia pestis topoisomerase I inhibitors, primary screen, biochemical, cleavage product accumulation, plate reader, single point; actives 0.064% (n = 360,000); Y. pestis Topo-I cleavage product accumulation; AID 504884, 2011; DNA topoisomerase I (Yersinia pestis CO92); activity, % at 10 µM; in the data active means activity above about 50%, passing the limit was not always enough
TcdB inh = TcdB glycohydrolase inhibitors, primary screen, biochemical, single point, plate reader; Toxin B (Clostridioides difficile), P18177; TcdB glycohydrolase enzymatic assay; inhibition, % at 9.99 µM; actives 0.24% (n = 350,000); in the data active means inhibition above about 10%
Target sequence (P18177 whole entry, looked up): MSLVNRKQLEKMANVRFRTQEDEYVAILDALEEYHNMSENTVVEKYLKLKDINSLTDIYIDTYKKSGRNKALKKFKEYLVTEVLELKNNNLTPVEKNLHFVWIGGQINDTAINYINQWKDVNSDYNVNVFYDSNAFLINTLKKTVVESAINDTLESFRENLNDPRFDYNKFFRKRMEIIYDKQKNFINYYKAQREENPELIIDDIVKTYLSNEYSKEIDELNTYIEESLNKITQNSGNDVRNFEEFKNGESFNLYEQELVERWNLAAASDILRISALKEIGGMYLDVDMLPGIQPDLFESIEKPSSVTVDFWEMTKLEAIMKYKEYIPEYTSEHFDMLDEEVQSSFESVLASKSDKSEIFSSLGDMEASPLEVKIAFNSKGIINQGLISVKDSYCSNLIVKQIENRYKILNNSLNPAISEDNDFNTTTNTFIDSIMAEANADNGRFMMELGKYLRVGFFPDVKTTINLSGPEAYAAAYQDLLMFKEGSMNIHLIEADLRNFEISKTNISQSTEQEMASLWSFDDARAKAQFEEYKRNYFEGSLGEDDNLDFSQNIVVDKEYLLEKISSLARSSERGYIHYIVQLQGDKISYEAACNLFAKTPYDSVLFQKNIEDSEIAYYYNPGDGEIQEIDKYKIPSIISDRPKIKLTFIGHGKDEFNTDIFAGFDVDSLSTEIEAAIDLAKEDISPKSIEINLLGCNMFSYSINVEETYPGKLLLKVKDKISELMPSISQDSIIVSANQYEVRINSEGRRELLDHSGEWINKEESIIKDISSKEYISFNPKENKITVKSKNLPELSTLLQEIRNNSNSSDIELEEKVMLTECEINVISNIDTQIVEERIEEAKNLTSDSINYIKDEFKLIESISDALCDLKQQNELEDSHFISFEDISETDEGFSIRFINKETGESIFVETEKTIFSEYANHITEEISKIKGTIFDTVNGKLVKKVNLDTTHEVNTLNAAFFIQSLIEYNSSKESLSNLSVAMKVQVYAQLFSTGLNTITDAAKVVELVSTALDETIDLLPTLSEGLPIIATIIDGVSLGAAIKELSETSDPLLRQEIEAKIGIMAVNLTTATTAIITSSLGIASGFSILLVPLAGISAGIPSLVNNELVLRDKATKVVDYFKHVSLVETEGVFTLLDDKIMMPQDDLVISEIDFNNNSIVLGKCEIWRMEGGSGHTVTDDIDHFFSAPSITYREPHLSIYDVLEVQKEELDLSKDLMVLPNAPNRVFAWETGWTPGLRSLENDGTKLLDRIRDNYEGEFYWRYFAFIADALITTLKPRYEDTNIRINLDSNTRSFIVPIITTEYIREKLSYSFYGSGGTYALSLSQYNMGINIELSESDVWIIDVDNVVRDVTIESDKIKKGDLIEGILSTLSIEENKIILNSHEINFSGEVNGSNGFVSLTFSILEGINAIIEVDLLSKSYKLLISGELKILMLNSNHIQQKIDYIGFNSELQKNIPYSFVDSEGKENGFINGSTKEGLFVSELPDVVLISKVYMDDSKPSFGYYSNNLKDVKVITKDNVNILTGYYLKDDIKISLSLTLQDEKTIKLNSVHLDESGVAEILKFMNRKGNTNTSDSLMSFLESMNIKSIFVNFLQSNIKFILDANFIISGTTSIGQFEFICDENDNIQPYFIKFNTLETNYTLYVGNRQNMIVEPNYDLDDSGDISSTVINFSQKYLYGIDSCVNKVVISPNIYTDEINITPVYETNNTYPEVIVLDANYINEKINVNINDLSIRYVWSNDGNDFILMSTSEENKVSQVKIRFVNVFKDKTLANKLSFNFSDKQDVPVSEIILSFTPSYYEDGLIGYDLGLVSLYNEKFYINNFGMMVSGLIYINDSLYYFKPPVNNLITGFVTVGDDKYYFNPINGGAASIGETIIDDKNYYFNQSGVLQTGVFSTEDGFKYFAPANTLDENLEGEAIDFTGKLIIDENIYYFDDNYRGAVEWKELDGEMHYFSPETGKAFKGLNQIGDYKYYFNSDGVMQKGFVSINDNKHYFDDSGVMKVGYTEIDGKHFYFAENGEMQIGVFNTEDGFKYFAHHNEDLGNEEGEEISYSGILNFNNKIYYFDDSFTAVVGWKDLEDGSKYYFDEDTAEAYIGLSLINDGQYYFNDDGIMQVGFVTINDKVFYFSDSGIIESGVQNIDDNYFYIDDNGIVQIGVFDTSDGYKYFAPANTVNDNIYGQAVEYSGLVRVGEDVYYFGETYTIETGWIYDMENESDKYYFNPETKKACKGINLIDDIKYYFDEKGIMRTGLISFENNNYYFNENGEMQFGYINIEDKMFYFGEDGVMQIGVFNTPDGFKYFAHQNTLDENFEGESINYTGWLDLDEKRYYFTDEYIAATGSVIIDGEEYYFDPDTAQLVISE
* = called active by the depositor; i = inactive; . = not tested or not shown; ! = a repeat was not active. Hits are enriched below; roughly 1% of the tested compounds scored in any of these assays.

SMILES	VHR inh abs	FadD28 binding	BioA inh	MazEF act	Y pestis TopoI	TcdB inh
COc1ccc(NC(=O)c2ccc(-c3ccc([N+](=O)[O-])cc3)o2)cc1	6.3	-2.4	-0.2	-0.1	-23.8	0.2
O=C(CSc1nc(-c2ccccc2)nc2ccccc12)Nc1nccs1	37.9	2.8	-1.5	136.3*	5.5	.
COc1ccc(NC(=O)Nc2ccc3c(c2)C(=O)N([C@@H](C)CO)C[C@H](C)[C@H](CN(C)Cc2ccc(C(=O)O)cc2)OCCCC[C@@H](C)O3)cc1	.	.	2.3	.	.	0.0
COC(=O)C1=C(c2cccc(OCc3ccccc3)c2)C[C@@H]2CC[C@H]1N2C(=O)NCCCc1ccccc1	.	-2.7	1.5	4.3	37.4	2.6
O=C(/C=C/c1ccccc1)NC(=O)c1ccccc1O	16.6	-3.4	1.4	8.9	-5.1	2.2
Nc1nc(CSCc2ccccc2)nc(N2CCOCC2)n1	20.4	-0.2	.	4.5	-6.0	.
CCN(CC)c1ccc(/C=c2\sc3nnc(-c4ccccc4Cl)n3c2=O)cc1	6.4	19.2*	-5.5	-183.4	0.2	.
COc1cccc2c1C(=O)c1c(O)c3c(c(O)c1C2=O)C[C@@](O)(C(=O)CO)C[C@@H]3O[C@H]1C[C@H](N)[C@H](O)[C@H](C)O1	4.7	63.4*	-41.7	i	-31.5	-13.9
CC1(C)CC(NS(=O)(=O)c2ccc(Cl)cc2)CC(C)(C)N1	53.9*	-2.5	-2.3	2.0	-10.7	0.2
Oc1ccc(/C=N/N2CCN(c3ccccn3)CC2)cc1	-8.5	-0.4	-2.3	-13.1	0.8	13.0*
CC(C)CN1C(=O)[C@@]2(c3ccc([N+](=O)[O-])cc3)CC(=O)N(CC3C4CC5CC(C4)CC3C5)[C@@H]2c2ccc(CO)cc21 (stereo not given in full)	.	.	0.5	.	.	-1.2
CCSc1nnc(N2C(=O)C(O)=C(C(=O)c3ccco3)C2c2cccc(OC)c2)s1 (stereo not given)	3.7	-1.7	-3.8	64.6*	-6.0	1.4
CCn1c(N)c(C(=O)NCC2CCCO2)sc1=S (stereo not given)	-25.0	-2.2	0.2	-1.9	0.7	.
CCOCCCNc1nc2c(C)cccn2c(=O)c1/C=C1\SC(=S)N(CC(C)C)C1=O	41.2	0.8	.	-427.3	-5.8	.
O=C(C[C@H]1CC[C@@H](NC(=O)c2ccncc2)[C@H](CO)O1)Nc1ccc(-c2ccccc2)cc1	.	.	.	.	.	-0.4
O=C(CNC(=O)/C=C/c1ccccc1)N=Nc1c(O)n(Cc2ccccc2)c2ccccc12	56.2*	.	.	.	.	0.2
O=C(CSc1ccc(-c2nc3ccccc3[nH]2)cn1)Nc1ccc(S(=O)(=O)NC2CC2)cc1	34.2	32.9*	-3.7	-2.6	-4.3	0.6
CC(=O)[C@@]1(O)Cc2c(O)c3c(c(O)c2[C@H](O[C@H]2C[C@H](N)[C@H](O)[C@H](C)O2)C1)C(=O)c1ccccc1C3=O	.	74.2*	-93.9	.	-34.6	-3.1
COc1ccc(CN(C)C[C@@H]2Oc3ccc(NC(=O)CCC(F)(F)F)cc3CC(=O)N([C@H](C)CO)C[C@H]2C)cc1	.	.	0.2	.	.	-3.1
C[C@@H]1CN([C@H](C)CO)C(=O)c2cc(NS(C)(=O)=O)ccc2O[C@@H](C)CCCCO[C@H]1CN(C)C(=O)Nc1ccc(F)cc1	.	.	-0.9	.	.	-2.3
Cc1ccsc1C(=O)C1CCCN(Cc2cnc(N3CCOCC3)s2)C1 (stereo not given)	32.0	-1.2	4.7	5.0	24.1	1.2
CC(=O)N1CC2(C1)[C@H](c1ccc(-c3cccc(F)c3)cc1)[C@H](CO)N2CC1CCOCC1	.	.	.	.	.	-0.2
COc1ccc(NC(=O)N[C@H]2CC[C@H](CCNC(=O)Cc3ccncc3)O[C@@H]2CO)cc1	.	.	-2.6	.	.	-1.2
CC1=CC(c2ccccc2)n2nc(N3C(=O)C4CC=CCC4C3=O)nc2N1 (stereo not given)	57.4*	-0.1	-1.8	3.5	15.2	.
Cc1cc(C=C2C(=O)N(C)C(=S)N(C)C2=O)c(C)n1C1CCCC1	14.5	0.1	0.8	-36.4	6.7	.
SMILES	VHR inh abs	FadD28 binding	BioA inh	MazEF act	Y pestis TopoI	TcdB inh
CO[C@H]1CN(C)C(=O)c2ccc(NC(=O)c3ccccc3)cc2OC[C@H](C)NC[C@@H]1C	.	.	.	.	.	0.0
CC(C)(C)C(=O)Nc1nc(C2CCCN2S(=O)(=O)c2ccc(Cl)cc2)cs1 (stereo not given)	5.7	-3.1	.	50.5*	-3.1	.
COc1cc2c3nnc(-c4ccc(F)cc4)c-3cn(Cc3cccc(C)c3)c2cc1OC	15.1	-3.4	-3.9	250.0*	-1.5	-0.5
CCN1CCN(C(c2ccccc2)c2nnnn2Cc2ccc3c(c2)OCO3)CC1 (stereo not given)	52.2*	-3.2	-0.7	12.8	4.1	1.2
Cc1ccc(-c2ccc3c(c2)O[C@H](CN(C)Cc2ccccn2)[C@@H](C)CN([C@@H](C)CO)S3(=O)=O)cc1	.	.	0.0	.	.	1.0
Cc1ccc(C(=O)Oc2oc(-c3ccccc3)nc2C=Nc2ccc(N(C)C)cc2)cc1	11.5	0.0	.	870.5*	-3.2	1.6
Cc1cc(C(=O)Cn2nc(C(=O)O)c3ccccc3c2=O)c(C)n1-c1ccc(OC(F)F)cc1	-2.0	-3.2	.	2.6	68.1*	0.6
CC(=O)N1CCN(c2ccc(S(C)(=O)=O)cc2[N+](=O)[O-])CC1	-8.9	-3.3	9.5	1.7	-5.3	10.9*
CCCOc1ccc(/C(O)=C2/C(=O)C(=O)N(c3ccccn3)C2c2ccc(OC)cc2)cc1C (stereo not given)	-1.2	-4.0	0.3	-8.1	55.8*	0.0
C[C@H]1C=C(C(=O)NCc2nc3ccccc3[nH]2)O[C@@H](OCc2ccc(CO)cc2)C1	22.5	-0.3	3.1	6.6	6.3	10.9*!
C=CCN=c1scc(C)n1/N=C/c1ccc(O)c(O)c1	-16.7	1.6	.	1.6	-3.7	15.3*
COc1ccccc1/C=C(/CC(=O)NCc1ccccc1)c1nc2ccccc2s1	53.8*	-3.3	-1.7	13.1	22.6	.
Cc1oc(-c2ccc(Cl)cc2)nc1CN1CCCC(C(=O)N2CCOCC2)C1 (stereo not given)	-16.2	-2.2	-0.7	-26.7	3.8	0.3
COc1cc2c3nnc(-c4ccc(F)cc4)c-3cn(Cc3cccc(F)c3)c2cc1OC	-21.1	-1.4	.	211.6*	9.7	.
CC(C)C(=O)NN(C(=O)c1ccccc1)c1ccccc1	27.0	-0.8	.	4.2	-1.5	0.2
CCOC(=O)Cn1c(=NC(=O)c2ccc([N+](=O)[O-])s2)sc2ccccc21	0.1	-1.1	.	276.1*	-0.1	-4.4
COc1ccc(-n2c(C)cc(C(=O)Cn3nc(C(=O)O)c4ccccc4c3=O)c2C)cc1	-2.7	-2.8	.	-10.7	-1.2	.
CN(C)c1cc(-c2ccc([N+](=O)[O-])cc2)oc(=O)c1Cl	-10.3	-1.6	.	54.3*	5.9	0.6
CCCN1C(=O)/C(=C/c2c(NCCCOCC)nc3c(C)cccn3c2=O)SC1=S	3.6	-0.7	-0.5	295.2*	9.4	.
O=C(O)c1[nH]c2ccccc2c1C(c1ccccc1)c1c(C(=O)O)[nH]c2ccccc12	2.3	22.1*	-0.1	-9.5	-0.5	2.0
COc1cccc(NC(=O)N(C)C[C@@H]2Oc3cc(C#Cc4ccc(F)cc4)ccc3S(=O)(=O)N([C@@H](C)CO)C[C@@H]2C)c1	.	.	-6.9	.	.	-10.0
